Source: PubChem BioAssay (Tox21)
Inconclusive results are not listed. The source made the active and inactive calls. Unless noted, calls follow the shape of the dose curve; as a rule, active = well fitted curve in the direction sought with a large enough effect in the repeat runs; inconclusive = weak or mixed curves; inactive = no such curve, though single readings can be large; an effect the other way counts as inactive or inconclusive.

Assays:
[1] = A CellTox Green Cytotoxicity Assay to monitor cytotoxicity in HEK293 cells - 32 hour (AID 1224881); also: nearly all actives have a fitted effect of over 40% in size
Outline: (§1)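 Homogeneous no-lysis format: HEK293 cell suspension mixed with CellTox Green reagent, seeded, incubated 5 h at 37 C/5% CO2, then dosed by pintool with compound in DMSO.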

[2] = A CellTox Green Cytotoxicity Assay to monitor cytotoxicity in HepG2 cells - 0 hour (AID 1224882); also: nearly all actives have a fitted effect of over 35% in size
Outline: (§2)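 Fluorescent DNA-binding dye, 600 HepG2 cells/well, 5 h preincubation then compound in DMSO; same plates read at 0–40 h, 37 C.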

[3] = A CellTox Green Cytotoxicity Assay to monitor cytotoxicity in HepG2 cells - 32 hour (AID 1224883); also: nearly all actives have a fitted effect of over 50% in size
Outline: as §2

[4] = A CellTox Green Cytotoxicity Assay to monitor cytotoxicity in HEK293 cells - 8 hour (AID 1224884); also: nearly all actives have a fitted effect of over 35% in size
Outline: as §1

[5] = qHTS RealTime-Glo MT Cell Viability Assay in HepG2 cells - 16 hour (AID 1224885); also: nearly all actives have a fitted effect of over 50% in size
Outline: (§3)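 Cells + NanoLuc/prosubstrate dispensed (600 cells/well) → 5 h at 37 C/5% CO2 → compounds in DMSO transferred → 40 h incubation at 37 C, luminescence read at 0, 8, 16, 24, 32, 40 h.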

[6] = qHTS RealTime-Glo MT Cell Viability Assay in HEK293 cells - 24 hour (AID 1224886); also: top concentration of the series differs between compounds; nearly all actives have a fitted effect of over 50% in size
Outline: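 Tox21 10K qHTS, HEK293, 600 cells/well, RealTime-Glo reagent co-dispensed with cells; 5 h preincubation, compound by pintool, 37 C, luminescence at 0–40 h.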

[7] = qHTS RealTime-Glo MT Cell Viability Assay in HEK293 cells - 8 hour (AID 1224887); also: top concentration of the series differs between compounds; nearly all actives have a fitted effect of over 50% in size
Outline: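 Measured as luminescence from the same continuously cultured HEK293 wells at successive time points (0, 8, 16, 24, 32, 40 h) after compound addition. Reagent present from seeding; dosing at 5 h; incubation 37 C.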

[8] = qHTS RealTime-Glo MT Cell Viability Assay in HepG2 cells - 0 hour (AID 1224889); also: nearly all actives have a fitted effect of over 50% in size
Outline: as §3

[9] = A CellTox Green Cytotoxicity Assay to monitor cytotoxicity in HepG2 cells - 8 hour (AID 1224890); also: nearly all actives have a fitted effect of over 45% in size
Outline: as §2

[10] = qHTS assay to identify small molecule antagonists of the estrogen receptor alpha (ER-alpha) signaling pathway using the BG1 cell line in the presence of 0.1 nM 17-beta-estradiol - cell viability counter screen (AID 1259241); also: nearly all actives have a fitted effect of over 40% in size
Outline: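 VM7Luc4E2 cells (endogenous ER-alpha, 4×ERE-luciferase), hormone-starved 5 days in charcoal-stripped FBS, were treated with compounds plus 0.1 nM 17beta-estradiol for 22 hr at 37C; viability read in same wells as CellTiter-Fluor live-cell protease fluorescence.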

[11] = qHTS assay to identify small molecule antagonists of the androgen receptor (AR) signaling pathway using the MDA cell line in the presence of 0.5 nM R1881 - cell viability counter screen (AID 1259242); also: nearly all actives have a fitted effect of over 45% in size
Outline: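 Human breast carcinoma MDA-kb2 cells, cultured without CO2, receive compounds alongside 0.5 nM (final) R1881 agonist. After 16 hr at 37C, viability is taken as live-cell protease signal.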

[12] = molecular target: Estrogen receptor (Homo sapiens) (UniProt P03372); experiment: qHTS assay to identify small molecule antagonists of the estrogen receptor alpha (ER-alpha) signaling pathway using the BG1 cell line in the presence of 0.1 nM 17-beta-estradiol (AID 1259244); also: nearly all actives have a fitted effect of over 50% in size
Sequence of Estrogen receptor (Homo sapiens) (P03372 whole entry, looked up): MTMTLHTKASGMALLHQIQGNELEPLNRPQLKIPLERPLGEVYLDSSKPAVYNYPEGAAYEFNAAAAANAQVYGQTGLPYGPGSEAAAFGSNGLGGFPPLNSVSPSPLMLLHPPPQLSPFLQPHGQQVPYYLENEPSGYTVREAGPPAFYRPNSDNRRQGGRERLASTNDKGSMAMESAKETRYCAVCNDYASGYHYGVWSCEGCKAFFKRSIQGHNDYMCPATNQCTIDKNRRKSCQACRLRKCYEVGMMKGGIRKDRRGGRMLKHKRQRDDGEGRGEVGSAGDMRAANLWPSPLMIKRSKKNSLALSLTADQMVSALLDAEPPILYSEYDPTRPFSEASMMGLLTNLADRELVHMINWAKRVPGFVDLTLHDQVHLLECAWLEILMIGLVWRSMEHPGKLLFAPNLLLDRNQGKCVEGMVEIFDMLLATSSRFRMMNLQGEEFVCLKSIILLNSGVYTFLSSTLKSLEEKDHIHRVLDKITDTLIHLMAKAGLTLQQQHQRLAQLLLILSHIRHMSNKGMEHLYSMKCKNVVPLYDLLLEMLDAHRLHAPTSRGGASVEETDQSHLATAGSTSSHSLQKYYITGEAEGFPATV
Outline: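 Seeding of stripped-serum-adapted VM7Luc4E2 cells, 24 h attachment, compound transfer, then 0.1 nM final 17beta-estradiol; after 22 h incubation, ONE-Glo reagent and luminescence reading.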

[13] = qHTS assay to identify small molecule phospholipidosis (PLD) inducers (AID 1259344; active = well fitted curve in the direction sought with a large enough effect; an effect the other way counts as inactive or inconclusive)
Outline: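 Cells (HepG2, 900 per well) attach for 4 h, receive LipidTOX Red and compound together, incubate 24 h at 37 C, are fixed 30 min with paraformaldehyde/Hoechst, then imaged at one site per well.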

[14] = qHTS assay to identify small molecule HDAC inhibitors (AID 1259364);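 also: wild-type HCT-116 cells with endogenous class I/II HDAC activity; top concentration of the series differs between compounds; nearly all actives have a fitted effect of over 45% in size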
Outline: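 After a 2 hr compound incubation (37C, 5% CO2), HCT-116 cells seeded at 1,500/well the day before received HDAC-Glo reagent; signal read as luminescence after 30 min at room temperature.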

[15] = qHTS assay to identify small molecule agonists of the sonic hedgehog signaling (Shh) pathway - cell viability counter screen (AID 1259366); also: nearly all actives have a fitted effect of over 50% in size
Outline: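 NIH/3T3-derived 3T3 Gli1-Luc cells (stable Gli1-responsive firefly luciferase reporter) were seeded, rested 4 hr at 37 C/5% CO2, then exposed to compounds in DMSO for 24 hr; viability was read by CellTiter-Fluor fluorescence in the same wells.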

[16] = qHTS assay to identify small molecule antagonists of the sonic hedgehog signaling (Shh) pathway - cell viability counter screen (AID 1259367); also: nearly all actives have a fitted effect of over 55% in size
Outline: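 Cytotoxicity was assessed in parallel with Shh reporter activity by measuring live-cell protease fluorescence (CellTiter-Fluor) in NIH/3T3 cells stably carrying Gli1-Luc, treated with compound under conditioned medium stimulation for 23 hr plus 1 hr reagent incubation.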

[17] = A CellTox Green Cytotoxicity Assay to monitor cytotoxicity in HEK293 cells - 16 hour (AID 1224888); also: nearly all actives have a fitted effect of over 35% in size
Outline: as §1

[18] = molecular target: Androgen receptor (Homo sapiens) (UniProt P10275); experiment: qHTS assay to identify small molecule antagonists of the androgen receptor (AR) signaling pathway using the MDA cell line in the presence of 0.5 nM R1881 (AID 1259243); also: nearly all actives have a fitted effect of over 50% in size
Sequence of Androgen receptor (Homo sapiens) (P10275 whole entry, looked up): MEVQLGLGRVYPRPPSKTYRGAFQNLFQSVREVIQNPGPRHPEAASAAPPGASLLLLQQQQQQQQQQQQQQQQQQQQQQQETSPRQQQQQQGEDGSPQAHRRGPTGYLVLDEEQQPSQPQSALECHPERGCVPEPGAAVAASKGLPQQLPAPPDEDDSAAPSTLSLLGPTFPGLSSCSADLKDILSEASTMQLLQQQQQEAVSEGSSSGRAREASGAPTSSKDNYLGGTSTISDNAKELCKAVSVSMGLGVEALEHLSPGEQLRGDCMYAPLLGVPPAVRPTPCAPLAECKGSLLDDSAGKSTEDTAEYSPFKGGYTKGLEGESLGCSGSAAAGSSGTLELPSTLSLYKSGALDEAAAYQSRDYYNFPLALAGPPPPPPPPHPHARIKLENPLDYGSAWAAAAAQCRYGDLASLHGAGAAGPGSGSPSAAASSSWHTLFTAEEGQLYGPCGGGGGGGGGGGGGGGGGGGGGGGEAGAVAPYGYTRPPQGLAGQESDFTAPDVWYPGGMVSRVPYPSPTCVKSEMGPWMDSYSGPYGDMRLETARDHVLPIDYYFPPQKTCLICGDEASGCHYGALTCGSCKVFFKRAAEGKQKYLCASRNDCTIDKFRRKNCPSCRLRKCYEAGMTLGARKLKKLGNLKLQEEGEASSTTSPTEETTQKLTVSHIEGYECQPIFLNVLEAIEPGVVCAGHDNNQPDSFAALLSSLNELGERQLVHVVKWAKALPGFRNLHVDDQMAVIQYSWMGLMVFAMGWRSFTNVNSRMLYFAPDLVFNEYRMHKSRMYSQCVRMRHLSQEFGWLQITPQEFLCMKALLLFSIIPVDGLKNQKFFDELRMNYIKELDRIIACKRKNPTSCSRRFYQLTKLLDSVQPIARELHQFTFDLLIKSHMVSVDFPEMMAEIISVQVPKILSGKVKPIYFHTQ
Outline: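 Cells: MDA-kb2 (MMTV-luc). Stimulus: 0.5 nM R1881. Time: 16 hr, 37C, no CO2. Detection: ONE-Glo luminescence after 30 min at RT.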

[19] = qHTS assay to identify small molecule HDAC inhibitors - cell viability counter screen (AID 1259365)
Outline: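 Wild-type HCT-116 cells were seeded at 1,500 per well, incubated overnight at 37 C, then exposed to compounds in DMSO for 2hr. Viability was read by CellTiter-Glo luminescence after 30min at room temperature.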
% is scaled to controls: 0 for no effect and ±100 for the full control effect.

CC[C@@H](CO)NC(=O)[C@@H]1C=C2c3cccc4c3c(cn4C)C[C@H]2N(C)C1
inactive: Potency [1] | outcome [2] | Potency [3] | Potency [4] | Potency [5] | Potency [6] | Potency [7] | outcome [8] | Potency [9] | outcome [10] | Potency [11] | Potency [12] | Potency [13] | Potency [14] | Potency [15] | Potency [16]

O=c1[nH]c2ccccc2n1C1CCNCC1
inactive: Potency [1] | outcome [2] | Potency [3] | Potency [4] | Potency [5] | Potency [6] | Potency [17] | outcome [8] | Potency [9] | outcome [10] | Potency [11] | Potency [18] | Potency [14] | outcome [19] | Potency [15] | Potency [16]

O=C1CC(=O)NC(=O)N1
inactive: Potency [1] | outcome [2] | Potency [3] | Potency [5] | Potency [6] | Potency [7] | Potency [17] | outcome [8] | Potency [9] | outcome [10] | Potency [11] | Potency [12] | Potency [14] | outcome [19] | Potency [15]

CCCCCCC1CCOC1=O (stereo not given)
inactive: Potency [1] | outcome [2] | Potency [3] | Potency [4] | Potency [5] | Potency [6] | Potency [7] | Potency [17] | outcome [8] | Potency [9] | outcome [10] | Potency [11] | Potency [14] | outcome [19] | Potency [15] | Potency [16]

O=P(O)(O)CN(CP(=O)(O)O)CP(=O)(O)O
inactive: cytotoxicity increase [1] 21.6% [at 15.8 µM] | outcome [2] | Potency [3] | Potency [5] | outcome [8] | Potency [9] | outcome [10] | Potency [11] | Potency [14] | outcome [19] | Potency [15]

CC(C)C(C)(N)C#N (stereo not given)
inactive: Potency [1] | outcome [2] | Potency [3] | Potency [4] | Potency [5] | Potency [7] | Potency [17] | outcome [8] | Potency [9] | outcome [10] | Potency [11] | Potency [14] | outcome [19] | Potency [15] | Potency [16]

CCC(C)(C#N)N=NC(C)(C#N)CC (stereo not given)
inactive: Potency [1] | outcome [2] | Potency [3] | Potency [6] | Potency [7] | outcome [8] | Potency [9] | outcome [10] | Potency [11] | Potency [12] | Potency [14] | outcome [19] | Potency [15] | Potency [16]

CC[C@H](N)c1ccccc1
inactive: Potency [1] | outcome [2] | Potency [3] | Potency [4] | Potency [5] | Potency [6] | Potency [17] | outcome [8] | Potency [9] | outcome [10] | Potency [11] | Potency [18] | Potency [12] | Potency [14] | outcome [19] | Potency [15] | Potency [16]

CN(C)C1CCCCC1
inactive: Potency [1] | Potency [3] | Potency [4] | Potency [5] | outcome [8] | Potency [9] | outcome [10] | Potency [11] | Potency [14] | outcome [19] | Potency [15] | Potency [16]

CCCN1CCC[C@@H]2Cc3[nH]ncc3C[C@H]21
inactive: Potency [1] | Potency [3] | Potency [4] | Potency [5] | Potency [7] | Potency [17] | outcome [8] | Potency [9] | outcome [10] | Potency [11] | Potency [13] | Potency [14] | outcome [19] | Potency [15] | Potency [16]

CCNc1nc(Cl)nc(NC(C)(C)C)n1
inactive: Potency [1] | outcome [2] | Potency [3] | Potency [5] | Potency [6] | Potency [7] | Potency [17] | outcome [8] | Potency [9] | outcome [10] | Potency [11] | Potency [18] | Potency [12] | Potency [14] | outcome [19] | Potency [15] | Potency [16]

CCC1(c2ccccc2)C(=O)N(COC)C(=O)N(COC)C1=O
inactive: Potency [1] | outcome [2] | Potency [3] | Potency [4] | Potency [5] | Potency [6] | outcome [8] | Potency [9] | outcome [10] | Potency [11] | Potency [18] | Potency [13] | Potency [14] | outcome [19] | Potency [15] | Potency [16]
